Reference: PubChem BioAssay (NCI)
The panel holds about 79,000 compounds, 15% with a hit somewhere; the sample as a whole holds those more often. No stated cut-off is given here; in the data, active means growth inhibition above about 70%; inactive means the rest.

Assays:
[1] = NCI Yeast Anticancer Drug Screen. Data for the rad50 strain (AID 155);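 further: 0% = growth of vehicle-only cultures of the same strain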; conditions: S. cerevisiae rad50 strain growth inhibition; at 50.0 µM; stronger effect = higher value
Procedure, shortened: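 Compounds were tested on a yeast strain with an engineered DNA damage repair alteration; the reported value is growth inhibition normalised to vehicle treatment.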

[2] = NCI Yeast Anticancer Drug Screen. Data for the mec2-1 strain (AID 157); conditions: S. cerevisiae mec2-1 strain, at 50.0 µM, stronger effect = higher value
Procedure, shortened: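 Test agents were screened against the mec2-1 yeast strain, with defined DNA repair or cell cycle alteration. Growth was scored as inhibition against vehicle-only controls.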

[3] = NCI Yeast Anticancer Drug Screen. Data for the sgs1 mgt1 strain (AID 161);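 further: 0% = growth of cultures given vehicle only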; conditions: S. cerevisiae sgs1 mgt1 strain, at 50.0 µM, stronger effect = higher value
Procedure, shortened: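 Genetically altered yeast, compound exposure, growth inhibition relative to vehicle.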

[4] = NCI Yeast Anticancer Drug Screen. Data for the cln2 rad14 strain (AID 165);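 further: 0% = growth equal to vehicle treated cultures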; conditions: S. cerevisiae cln2 rad14 strain, at 50.0 µM, stronger effect = higher value
Procedure, shortened: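 Growth of compound-exposed yeast (cln2 rad14 genotype) measured and expressed as inhibition relative to vehicle.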

[5] = NCI Yeast Anticancer Drug Screen. Data for the bub3 strain (AID 167); conditions: S. cerevisiae bub3 mutant strain, at 50.0 µM, stronger effect = higher value
Procedure, shortened: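 Growth of a checkpoint-deficient yeast mutant is measured after compound exposure. Values represent inhibition relative to vehicle.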

[6] = NCI Yeast Anticancer Drug Screen. Data for the mlh1 rad18 strain (AID 175); conditions: S. cerevisiae mlh1 rad18 strain growth inhibition; at 50.0 µM; stronger effect = higher value
Procedure, shortened: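 In this whole-cell yeast screen, a strain with altered DNA damage repair is challenged with compound, and its growth is measured against matched vehicle-treated controls.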

Measured: growth inhibition

COC(=O)c1nc(N)nc(C(=O)OC)c1C(=O)c1cccnc1
inactive: [1] -15.2% | [2] -17.8% | [3] -0.35% | [4] -15.3% | [5] -4.7% | [6] 10.1%

COC(=O)/C=C/c1cc(OC)c2c(c1)C(C(=O)OC)C(c1ccc(O)c(OC)c1)O2 (stereo unspecified)
inactive: [1] -2.75% | [2] 7.6% | [3] -38.4% | [4] -17.6% | [5] -23.8% | [6] -8.95%

CCOC(=O)c1c(C(C)=O)cnc2c(C#N)cnn12
inactive: [1] -1.15% | [2] -1.55% | [3] -4.95% | [4] 41% | [5] 0.6% | [6] -10.9%

O=C(CCC(=O)Nc1ccc(Cl)c(Cl)c1)CC(=O)c1ccc(F)cc1
inactive: [1] -17.4% | [2] -9.4% | [3] 14.4% | [4] 4.3% | [5] 19.1% | [6] -1.65%

COc1ccc2c(c1)CC1(CC2)NCC(=O)NC1=O (stereo unspecified)
inactive: [1] 7.9% | [2] 15.6% | [3] -11.8% | [4] -2% | [5] 5.8% | [6] 12.4%

CN(c1ccc(C(=O)c2ccc(N(C)S(C)(=O)=O)cc2)cc1)S(C)(=O)=O
inactive: [1] -22.6% | [2] -27.9% | [3] -8.05% | [4] -2.35% | [5] 4.5% | [6] -6.6%

CCNc1nnc(N=Nc2ccccc2)s1
inactive: [1] 0.5% | [2] 12.8% | [3] 13.4% | [4] -2% | [5] 7.55% | [6] 3.65%

NC(=Nc1ccc(Br)cc1)/N=C(/N)Nc1cccc(S(=O)(=O)Nc2ncc(Cl)cn2)c1
inactive: [1] 10.2% | [2] -8.75% | [3] 25.2% | [4] 15.8% | [5] 1.95% | [6] 4.95%

CCOC(=O)CCCCCSc1n[nH]c(=O)[nH]c1=O
inactive: [1] -7.5% | [2] -11% | [3] -21.9% | [4] 5.75% | [5] 6.15% | [6] -4.2%

CCOC(=O)Nc1c2ccccc2c(NC(=O)OCC)c2ccccc12
inactive: [1] 30.2% | [2] 8.9% | [3] 1% | [4] 12.8% | [5] 15% | [6] -6%

CON[N+]([O-])=NC(C)C
inactive: [1] 27.6% | [2] 6.3% | [3] 21.6% | [4] 11.5% | [5] 17% | [6] 21.8%

COc1ccc(/C(Nc2ccccc2)=C(\CCl)c2ccccc2)cc1OC
inactive: [1] 6.5% | [2] 7.75% | [3] 34.5% | [4] 5.1% | [5] 44.4% | [6] 9.25%

COC(=O)/C=C/c1ccc2c(c1)CCCC2
inactive: [1] 18.1% | [2] 15.1% | [3] 10.6% | [4] -8.7% | [5] 22.2% | [6] 24.4%

Cc1cc(=O)[nH]c2cc(O)c(C(=O)O)cc12
inactive: [1] -2.95% | [2] 3.7% | [3] -0.3% | [4] -54.5% | [5] 1.6% | [6] -8.15%

CCN(CC)c1ccc2cc(C(=O)Nc3cccc4ccccc34)c(=N)oc2c1
inactive: [1] 14.4% | [2] 3.05% | [3] -10.2% | [4] -5.45% | [5] -25.9% | [6] -53.6%

CC1(C)CO/C(=C/C(=O)c2ccccc2)N1C(=O)c1ccccc1
inactive: [1] -4.6% | [2] 11.7% | [3] -6.15% | [4] 1.55% | [5] 4% | [6] -0.45%

Cc1cc2nc3n(c2cc1C)C(=O)c1cc2ccccc2cc1-3
inactive: [1] -8.55% | [2] 0.6% | [3] 3.1% | [4] 7.7% | [5] -10.4% | [6] 2.7%

O=c1[nH]cnc2c1ncn2CCCc1ccccc1
inactive: [1] -1% | [2] 7.5% | [3] 2.8% | [4] -69.6% | [5] 3% | [6] -17.1%

CCCCCCCCCc1cc(=O)c2ccc(OCc3ccccc3)cc2o1
inactive: [1] -42.5% | [2] -28.6% | [3] -21.1% | [4] -11.2% | [5] -28.6% | [6] -42%

S=C(Nc1ccc(Cl)cc1)Nc1ccc(Cc2ccc(NC(=S)Nc3ccc(Cl)cc3)cc2)cc1
inactive: [1] 53.9% | [2] 36.2% | [3] 49.6% | [4] 59.4% | [5] 53.6% | [6] 20.4%

C1C2CC3CC1CC(c1nn4c(C56CC7CC(CC(C7)C5)C6)nnc4s1)(C2)C3
inactive: [1] -20.4% | [2] -12.8% | [3] -9.1% | [4] 11.2% | [5] -12.4% | [6] -17.9%

COC12OCCN(C)C1=CC(=O)C1N=NCC12 (stereo unspecified)
inactive: [1] 5.75% | [2] 1.35% | [3] 11.2% | [4] 8.3% | [5] -0.3% | [6] 7.55%

Cc1ccc(C(=O)Oc2ccccc2)cc1N=NN(C)C
inactive: [1] -20.7% | [2] -49% | [3] -56.8% | [4] 25.5% | [5] -29.8% | [6] -24.1%

CCC(c1ccc(OC)cc1)c1cc2c(cc1OCC(=O)O)OCO2 (stereo unspecified)
inactive: [1] 36.6% | [2] 55.2% | [3] 57.1% | [4] 53.9% | [5] 44.5% | [6] 65.5%

CCCCC(=O)NCCNC(=O)CCCC
inactive: [1] -0.5% | [2] 7% | [3] -1.8% | [4] -18.6% | [5] 14.2% | [6] 9.55%

CCOC(=O)Cc1nc2sc3c(c2c(=O)[nH]1)CCCC3
inactive: [1] 10.4% | [2] 1.8% | [3] 22.4% | [4] -0.9% | [5] 3.9% | [6] 17.2%

C=CCC1(/C(=C\CC)CCC)C(=O)NC(=O)N=C1N (stereo unspecified)
inactive: [1] 8.45% | [2] -0.3% | [3] 10% | [4] -36.8% | [5] -11.2% | [6] 8.3%

COc1cccc(NC(=O)C(=O)C2C=CCS2(=O)=O)c1 (stereo unspecified)
inactive: [1] 0.4% | [2] -0.65% | [3] -31.4% | [4] -6.6% | [5] -28.3% | [6] -13%

CC1=C(C(=O)CC(=O)C(=O)Nc2cccc(C)c2C)Sc2ccccc2N1
inactive: [1] -24.6% | [2] -43.1% | [3] -12.8% | [4] -1.9% | [5] -13.8% | [6] -12.5%

COc1cccc(OC)c1C
inactive: [1] 15.1% | [2] -11.1% | [3] -10.6% | [4] 14.6% | [5] -4.25% | [6] 16.6%

C=CCNC(=S)/N=C/C(C(=O)Nc1ccccc1OC)=C(\C)O
inactive: [1] -17.4% | [2] -19.2% | [3] -27.3% | [4] -9.85% | [5] -34.5% | [6] -16.3%

O=C(O)CN1CCN(CC(=O)O)CCN(CC(=O)O)CCN(CC(=O)O)CC1
inactive: [1] -7.95% | [2] -0.55% | [3] 2.9% | [4] -17.6% | [5] 20.4% | [6] 21.6%

COC(=O)c1cc(O)c(C(=O)OC)s1
inactive: [1] 3.05% | [2] -9.75% | [3] -0.55% | [4] -27.9% | [5] 14.8% | [6] 11.2%

Cc1ccc(/S(Cc2ccccc2)=N\S(=O)(=O)c2ccc(C)cc2)cc1 (stereo unspecified)
inactive: [1] -40.2% | [2] -36% | [3] -60.9% | [4] -13.3% | [5] -27.8% | [6] -33.1%

S=C(S)NC1CCN(Cc2ccccc2)CC1
inactive: [1] 56.4% | [2] 30.6% | [3] 49% | [4] 48% | [5] 61.5% | [6] 26.1%

CCOC(=O)c1cc2ccccc2oc1=O
inactive: [1] -15.2% | [2] 0.3% | [3] -8.75% | [4] 16.4% | [5] 9.25% | [6] 3.9%

COc1cc(OC)c(-c2oc3ccccc3c(=O)c2O)c(OC)c1
inactive: [1] -9.5% | [2] 12.7% | [3] 2.4% | [4] -13.2% | [5] 4.65% | [6] -5.45%

c1ccc(CN(CCNc2ccccc2)c2ccccc2)cc1
inactive: [1] 13.2% | [2] 48.4% | [3] 46.2% | [4] 5.1% | [5] 50.6% | [6] 3.7%

COc1ccc2c(=O)c(-c3ccc(OC)c(OC)c3)c(C)oc2c1
inactive: [1] -0.7% | [2] -1.5% | [3] 13.1% | [4] 7.5% | [5] -31.4% | [6] -4.85%

N#CC1C(=O)NC(=O)C(C#N)C12CCCC2 (stereo unspecified)
inactive: [1] -3.65% | [2] -9.2% | [3] 5.25% | [4] -22.2% | [5] 10.9% | [6] 10.7%

COc1ccccc1OC(C)=O
inactive: [1] -5.2% | [2] -14.4% | [3] -2.3% | [4] -8.2% | [5] -1.35% | [6] 17.9%
